# Data: PubChem BioAssay
# A number with no mark means an inactive call. The source made the active and inactive calls.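 The calls were made as follows, unless noted: active = mean inhibition above 46.5%, the solvent-only control mean plus 3 SD; inactive = the rest.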
# How the values were obtained:
# [1] = system: transactivating tegument protein VP16 (Human herpesvirus 1); test: compounds suppressing VP16-driven luciferase signal – cell-based, luminescence, single concentration, counter-screen for SRC2 inhibitor project (AID 652007; in the data active = inhibition above about 36%); details: cell-based VP16 transactivation luciferase reporter, at 8.9 µM, stronger effect = higher value
# [2] = target: Nuclear receptor coactivator 2 (Homo sapiens) (UniProt Q15596); test: inhibition of GAL4-SRC2 driven luciferase expression – cell-based, luminescence, HEK293, triplicate, confirmation (AID 652008); details: HEK293 GAL4-SRC2 luciferase reporter, at 8.9 µM, stronger effect = higher value;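 also: 0% = DMSO-treated cells and 100% = Gossypol at 36 µM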
# Nuclear receptor coactivator 2 (Homo sapiens), sequence (Q15596 whole entry, looked up, the tested form may be a part): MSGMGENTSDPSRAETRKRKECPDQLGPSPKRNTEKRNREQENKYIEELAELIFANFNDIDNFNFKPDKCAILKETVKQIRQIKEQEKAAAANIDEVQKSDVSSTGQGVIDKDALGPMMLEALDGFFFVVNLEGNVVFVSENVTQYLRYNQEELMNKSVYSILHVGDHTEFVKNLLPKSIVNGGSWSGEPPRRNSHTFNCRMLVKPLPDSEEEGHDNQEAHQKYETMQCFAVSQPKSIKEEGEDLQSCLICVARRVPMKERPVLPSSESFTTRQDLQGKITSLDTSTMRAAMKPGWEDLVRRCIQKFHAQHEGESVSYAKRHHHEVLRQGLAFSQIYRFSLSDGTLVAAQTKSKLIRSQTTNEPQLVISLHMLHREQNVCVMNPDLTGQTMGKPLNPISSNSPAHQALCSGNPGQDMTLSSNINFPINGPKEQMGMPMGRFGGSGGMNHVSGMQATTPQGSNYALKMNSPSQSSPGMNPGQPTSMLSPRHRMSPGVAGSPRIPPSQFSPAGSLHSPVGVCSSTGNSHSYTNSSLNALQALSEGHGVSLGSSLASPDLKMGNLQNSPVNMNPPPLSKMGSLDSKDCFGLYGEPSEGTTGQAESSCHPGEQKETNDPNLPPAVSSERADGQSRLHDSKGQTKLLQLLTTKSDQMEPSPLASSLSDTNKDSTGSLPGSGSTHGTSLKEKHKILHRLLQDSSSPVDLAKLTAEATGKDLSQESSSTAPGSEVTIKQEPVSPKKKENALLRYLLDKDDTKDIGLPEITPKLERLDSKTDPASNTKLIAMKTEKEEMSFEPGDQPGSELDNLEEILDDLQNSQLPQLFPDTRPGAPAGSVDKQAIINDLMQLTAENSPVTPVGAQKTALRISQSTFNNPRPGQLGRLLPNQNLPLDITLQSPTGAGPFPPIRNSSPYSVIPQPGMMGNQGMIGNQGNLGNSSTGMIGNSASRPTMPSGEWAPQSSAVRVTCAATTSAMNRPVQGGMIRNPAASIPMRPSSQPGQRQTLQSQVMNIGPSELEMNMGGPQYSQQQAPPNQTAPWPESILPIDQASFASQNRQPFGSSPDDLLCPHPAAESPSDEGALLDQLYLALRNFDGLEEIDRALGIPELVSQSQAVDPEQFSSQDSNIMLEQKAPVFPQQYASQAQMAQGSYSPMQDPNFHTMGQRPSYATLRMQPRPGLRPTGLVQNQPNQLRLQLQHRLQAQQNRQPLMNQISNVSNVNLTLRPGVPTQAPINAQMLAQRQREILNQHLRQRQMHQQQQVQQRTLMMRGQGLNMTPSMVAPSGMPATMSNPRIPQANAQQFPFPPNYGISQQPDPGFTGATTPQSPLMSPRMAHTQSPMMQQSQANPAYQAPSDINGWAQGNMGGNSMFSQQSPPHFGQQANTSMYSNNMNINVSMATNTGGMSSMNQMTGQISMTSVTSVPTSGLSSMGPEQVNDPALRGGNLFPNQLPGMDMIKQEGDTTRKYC
SMILES,inhibition [1],inhibition [2]
CC(=O)N1CCOc2ccc(S(=O)(=O)NCC3CCC(C(=O)Nc4ccc(C)cn4)CC3)cc21 (stereo not given),14.8%,15.4%
CCc1ccc(C=C2SC(=S)N(CCCC(=O)Nc3ccc(C(=O)O)cc3)C2=O)cc1,-9.93%,-5.86%
O=C1C=CC(=O)C(CNc2ccc(C(=O)OCc3ccccc3)cc2)=C1,38.2% (active),39.2%
O=C(CCl)N(Cc1ccccc1)c1ccccc1,26%,48.6% (active)
Nc1ncc([N+](=O)[O-])c(Oc2ccccc2F)n1,-7%,-16.8%
Cc1ccc(NC(=O)c2nc(S(=O)(=O)Cc3ccccc3)ncc2Cl)cc1,56.5% (active),74.4% (active)
CN(C)Cc1ccc(-c2nc3cccc4c3n2CCNC4=O)cc1,-27.9%,6.56%
CC(=O)C1=CCC(c2ccccc2Cl)N(S(=O)(=O)c2ccc(C)cc2)C1 (stereo not given),13.9%,15.3%
O=C(COC(=O)c1cc(S(=O)(=O)N2CCOCC2)ccc1F)NCc1ccc2c(c1)OCO2,-10.1%,-5.62%
CCC1CN(C(=O)NCc2cccc(OC)c2)c2ccccc2O1 (stereo not given),-11.8%,-14.7%
CC(C)(C)c1ccc(OC(=O)Nc2ccc(O)c(C(=O)O)c2)cc1,7.15%,30.5%
O=C1CSC(c2ccc([N+](=O)[O-])cc2)N1c1ccc(O)cc1 (stereo not given),5.23%,-13.8%
C[C@@H]1C[C@@H]2O[C@H]2CCCCC(=O)Cc2cc(O)cc(O)c2C(=O)O1,53.1% (active),28.7%
O=C(NCC1COc2ccccc2O1)c1cccc(S(=O)(=O)N2CCN(c3ccccc3)CC2)c1 (stereo not given),-4.6%,5.11%
O=S(=O)(c1ccc(Cl)cc1)N1CCCC1c1nc(-c2ccc(Cl)cc2)no1 (stereo not given),-5.4%,-14.7%
